This is an account of results in PubChem BioAssay AID493201 (National Center for Advancing Translational Sciences (NCATS), 2011).

Inconclusive results are not listed. Entries that show only a call come without a potency. The source made the active and inactive calls. Calls follow the shape of the dose curve; as a rule, active = well fitted activation curve with a large enough effect; inconclusive = small, poorly fitted or top-dose-only effect; inactive = no such curve, though single readings can be large or run the other way.

The experiment in a line: qHTS Assay for Identifying a Potential Treatment of Ataxia-Telangiectasia: Secondary assay (no NCS) hit validation.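 Also: phosphorylated KAP1 signal as a proxy for ATM-like kinase activity.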 In outline: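 hTERT-immortalized A-T patient fibroblasts (F2112), 500 cells/well, exposed to compounds at up to 76.7 uM final without NCS at 37C. KAP-1 phosphorylation measured by AlphaLISA after lysis and 6 h detection at 25C.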
Background: qHTS replaces the single test concentration by a dilution series.
Potency is read from the fitted curve at half-maximal effect.

With `S=c1[nH]nc(COc2ccccc2)n1/N=C/c1ccccc1Cl`, the Potency result was “inactive”.
In the case of `N#CCN1C(=O)C(=O)N(Cc2cccc(Cl)c2)C1=O` it was “inactive”.
Next, `CN(C)S(=O)(=O)c1cccc(C(=O)N=C2N=C3C=CC(Cl)=CN3Cc3ccccc32)c1`: “inactive”; `CCNC(=S)N(CCc1c(C)[nH]c2ccccc12)Cc1cccnc1`: “inactive”.
As for `CC(C)(C)NC(=O)c1cccc2c1-c1ccccc1C2=O`, the Potency result is “inactive”.
In the case of `COc1ccc(C2NC(=S)NC3=C2N2CCC3CC2)cc1` (stereo not drawn) it was 1.16 µM (active); in that of `CCC(=O)Nc1ccc(S(=O)(=O)c2ccc(NC(=O)CC)cc2)cc1`, “inactive”.
Next, `O=C(CSc1ccccn1)N/N=C/C=C/c1ccccc1`: “inactive”.
As for `Nc1nc2ccccc2cc1-c1cccs1`, the Potency result was “inactive”.
In the case of `Clc1cccc(Cl)c1CSc1nnc(-c2ccncc2)s1` it was 41.2 µM (active); in that of `CCOC(=O)Cc1csc(NC(=O)CSc2nnc(C(C)C)n2C)n1`, “inactive”.
Next, `CC(=O)c1sc2nc(C)c3c(c2c1N)CCCC3`: “inactive”.
In the case of `OC(CN1CCCCC1)Cn1c2ccc(Cl)cc2c2cc(Cl)ccc21` (stereo not drawn) it was “inactive”; in that of `Nc1ccc2ncccc2c1`, “inactive”; in that of `Cc1[nH]c2c(C)cccc2c1CN1CCC(CO)(Cc2ccccc2)CC1`, 1.84 µM (active).
Consider `CCN(CC)c1ccc2cc(-c3nc4ccccc4[nH]3)c(=O)oc2c1`, for which the Potency result is “inactive”.
In the case of `CC1C(c2ccccc2)N(C)C(c2ccccc2)CC1(O)c1ccccc1` (stereo not drawn), the Potency was 13 µM (active).
Next, `COc1cc(/C=C2\CCOC2=O)cc(OC)c1OC`: “inactive”; `O=C(O)CCCC(=O)N1N=C(c2ccccc2)CC1c1cccs1` (stereo not drawn): “inactive”.
In the case of `Cc1nc(Nc2ccc(Cl)cc2)c2oc3ccccc3c2n1` it was “inactive”; in that of `CCCCn1c2c(c(=N)c3ccccc31)CCC2`, “inactive”; in that of `CNC(=S)N/N=C/c1ccc2c(c1)OCCO2`, “inactive”.
On to `CC(C)NC(=O)c1ccc(COc2ccc(C(C)(C)C)cc2)o1`, for which the Potency entry was “inactive”.
For `CC(C)CN(CC(C)C)C(=O)c1cc2c(=O)n3ccccc3nc2s1`, the Potency result was “inactive”.
In the case of `O=C(/C(=C/c1ccc(Cl)cc1)c1nc2ccccc2[nH]1)c1cccs1` it was “inactive”; in that of `Fc1ccc(C2=NOC(c3nnc(-c4ccccc4)o3)C2)cc1` (stereo not drawn), “inactive”.
As for `CC(O)[C@H]1CNC(=O)C(=O)N1CC1(c2ccccc2)CC1` (stereo partly drawn), the Potency entry was “inactive”.
Next, `NCC(=O)c1cccc2ccc[n+]([O-])c12`: “inactive”; `COc1ccc(Oc2ncnc3c2oc2ccc(Br)cc23)cc1`: “inactive”; `COc1ccc(N(C)S(=O)(=O)c2cccc(C(=O)OCC(=O)NCc3ccccc3OC)c2)cc1`: “inactive”.
Next, `COc1cc(/C=C2\SC(=S)N(C(C(=O)O)c3ccccc3)C2=O)ccc1O` (stereo not drawn): “inactive”.
Next, `CS(=O)(=O)c1ccc(-c2csc(-c3cccnc3)n2)cc1`: “inactive”.
In the case of `O=C(CCCC(=O)N1CCCC1)N1CCCC1`, the Potency entry is “inactive”.
Turning to `CCN1C/C(=C/c2sccc2C)c2nc3ccccc3c(C(=O)O)c2C1`, the Potency was 16.4 µM (active).
Next, `COC(=O)c1ccncc1C(=O)Nc1ccc(Oc2ncc(C(F)(F)F)cc2Cl)cc1`: “inactive”.
On to `N#Cc1c2c(c(-n3cnc4ccccc43)n3c1nc1ccccc13)CCC2`, for which the Potency entry is “inactive”.
Next, `C=CCSc1nc2ccccc2n1C(=O)/C=C/c1cc(OC)c(OC)c(OC)c1`: “inactive”; `CCC[C@H]1CCCC/C=C\CCCC(=O)OCCN1C(=O)OC(C)(C)C`: “inactive”; `CC(C)(CN1CCN(c2ccccc2)CC1)NS(=O)(=O)c1ccccc1`: “inactive”.
Next, `CC(C)(C)n1nc2c(c1NC(=O)C1CC(=O)N(c3ccc(Cl)cc3)C1)CS(=O)(=O)C2` (stereo not drawn): “inactive”; `O=C(c1nn2c(C(F)(F)F)cc(-c3ccc(F)cc3)nc2c1Cl)N1CCOCC1`: “inactive”.
In the case of `CCn1c(=NC(=O)CN2C(=O)CCC2=O)sc2c(OC)ccc(OC)c21` it was 0.923 µM (active).
Take `CCCCCCCCCn1ccc(=N)cc1`: the Potency result is “inactive”.
As to `COc1cc(CCC(C)NCc2ccccc2)ccc1O` (stereo not drawn), the Potency result is “inactive”.
Next, `CCN(CC)c1ccc2c(Cl)c(Br)c(=O)oc2c1`: “inactive”.
In the case of `COc1ccccc1OC(=O)Nc1ccc(Cl)cc1` it was 3.28 µM (active); in that of `COc1ccc(-c2csc(-c3ccc(O)cc3)n2)cc1`, “inactive”.
On to `CCc1ccc(NC(=O)CNCc2ccc(OC)c(OC)c2)cc1`, for which the Potency entry is “inactive”.
Next, `Cc1ccc(NC(=O)Nc2cccnc2)cc1NC(=O)Nc1cccnc1`: “inactive”; `O=C1C2C3C=CC(CC3)C2C(=O)N1c1cccc(Br)c1` (stereo not drawn): “inactive”; `CCS(=O)(=O)c1ccc(C(=O)Nc2ccccc2)c(Cl)c1Cl`: 32.8 µM (active).
Next, `Oc1ccc(-c2nccc(-c3ccc(F)cc3)n2)cc1`: 5.82 µM (active); `COc1cc(CCC(=O)OCC(=O)N2CCc3ccccc32)cc(OC)c1OC`: “inactive”.
In the case of `COc1cccc(OC)c1C(=O)NC(=O)Nc1c(C)cccc1C` it was “inactive”; in that of `COc1ccccc1[C@H]1C(c2cccc(Cl)c2)=NN(c2ccccc2)[C@@H]1CO`, “inactive”.
In the case of `CC(C)C1CC(CCN)(c2ccccc2)CCO1` (stereo not drawn), the Potency result is “inactive”.
Next, `O=C(O)c1nccnc1C(=O)Nc1ccccc1-c1ccccc1`: “inactive”; `COc1ccc(CCNC2=NCCS2)cc1OC`: “inactive”; `Cc1cccc(C)c1NC(=O)COC(=O)c1cc(=O)c2ccccc2o1`: “inactive”.
In the case of `Cc1cc(C)n2nc(C(=O)OCCOc3ccc(F)cc3)nc2n1` it was 58.2 µM (active); in that of `COc1cc(/C=N/NC(=O)c2c(C)nc3ccc(Cl)cn23)cc(OC)c1OC`, 3.68 µM (active); in that of `C=CCN1C(=O)/C(=C/C(=O)OC)S/C1=N\NC(=O)c1ccccc1`, “inactive”.
On to `COc1ccccc1NC(=O)C1CCCN(S(=O)(=O)c2ccc(-n3cnnn3)cc2)C1` (stereo not drawn), for which the Potency result is “inactive”.
Next, `CC1=NOC2(C1)N(C)c1ccccc1C2(C)C` (stereo not drawn): “inactive”; `O=C1C(Cl)=C(Nc2ccc3cn[nH]c3c2)C(=O)c2ccccc21`: 1.3 µM (active).
Next, `COc1ccccc1C(=O)NC(=O)Nc1cccc(Cl)c1`: “inactive”; `O=C(Nc1ccc(N2CCCC2)cc1)c1ccc(Cl)cc1Cl`: “inactive”.
In the case of `O=C(O)c1ccc(-c2nc3ccccc3s2)o1` it was “inactive”; in that of `CC(C)OP(=O)(OC(C)C)C(O)c1ccc(N(C)C)cc1` (stereo not drawn), 9.23 µM (active); in that of `O=C(CNCc1cccs1)Nc1cc(S(=O)(=O)N2CCCC2)ccc1Cl`, “inactive”.
As to `CCN(CC)S(=O)(=O)c1ccc(Cl)c(NC(=O)CCCCl)c1`, the Potency entry was “inactive”.
In the case of `O=C(N/N=C/c1ccncc1)c1ccc(COc2cccc3cccnc23)cc1` it was “inactive”; in that of `O=C(Nc1cc(S(=O)(=O)N2CCOCC2)ccc1Cl)c1cc(=O)c2ccccc2o1`, “inactive”; in that of `COc1cccc(OCCc2c(C)n[nH]c2C)c1`, “inactive”.
In the case of `COC(=O)Cn1ccc2cc(S(=O)(=O)N3CCCCC3)ccc21` it was “inactive”.
Next, `COc1ccc(-n2c(C)cc(=O)[nH]c2=O)cc1`: “inactive”; `CCOc1ccc(NC2=CC(=O)CCC2)cc1`: “inactive”; `O=C(Nc1ccc([N+](=O)[O-])cc1)c1cc2ccccc2nc1Cl`: “inactive”.
Turning to `CCOC(=O)CN(C(=O)CSc1nnc(COc2ccc(OC)cc2)n1CC)c1ccccc1`, the Potency result was “inactive”.
Next, `CCN(CC)CCNC(=O)CCc1c(C)nc2c(c(C)nn2-c2ccc(C)cc2)c1C`: “inactive”.
As to `CCCc1ccc(S(=O)(=O)Nc2ccc(C)c(NS(C)(=O)=O)c2)cc1`, the Potency result was “inactive”.
As for `CC(=O)Nc1ccc(NC(=O)CSc2nnnn2-c2ccc(F)cc2)cc1`, the Potency result was “inactive”.
In the case of `COC(=O)c1cccc2c1-c1ccccc1/C2=N\NC(N)=O` it was “inactive”.
